# Data as given in PubChem BioAssay (Tox21).
# Several values for one entry are separate records, joined by “and”; a condition that tells them apart may be missing. Identical values can stand only once. Inconclusive results are not listed. Entries that show only a call come without a potency. A structure can be active in one record and inactive in another. Activity calls are given as the source filed them. Calls follow the shape of the dose curve; as a rule, active = well fitted curve in the direction sought with a large enough effect in the repeat runs; inconclusive = weak or mixed curves; inactive = no such curve, though single readings can be large; an effect the other way counts as inactive or inconclusive.
# What was measured:
# [1] = A CellTox Green Cytotoxicity Assay to monitor cytotoxicity in HEK293 cells - 40 hour (AID 1224871); also: nearly all actives have a fitted effect of over 45% in size; also: potency is read from the fitted curve at half-maximal effect
# Summary of the method: (§1)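 Nonlytic real-time cytotoxicity: HEK293 + CellTox Green reagent plated, 5 h preincubation, pintool compound addition (23 nL in DMSO), 37 C for 40 h, fluorescence measured at successive time points.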
# [2] = qHTS RealTime-Glo MT Cell Viability Assay in HepG2 cells - 8 hour (AID 1224873); also: nearly all actives have a fitted effect of over 55% in size
# Summary of the method: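 HepG2 cells (600/well) mixed with RealTime-Glo MT reagent, settled 5 h at 37 C/5% CO2 before compound addition. Nonlytic NanoLuc luminescence from viable-cell prosubstrate reduction read repeatedly during 40 h treatment at 37 C.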
# [3] = qHTS RealTime-Glo MT Cell Viability Assay in HEK293 cells - 40 hour (AID 1224874); details: RealTime-Glo luminescence; max response: stronger effect = lower value; also: nearly all actives have a fitted effect of over 50% in size; also: potency is read from the fitted curve at half-maximal effect
# Summary of the method: (§2)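 Cells were seeded together with NanoLuc luciferase and a prosubstrate that viable cells reduce to a luciferase substrate. After a 5 h incubation at 37 C/5% CO2, compounds were added and luminescence was measured repeatedly during 40 h of treatment.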
# [4] = A CellTox Green Cytotoxicity Assay to monitor cytotoxicity in HEK293 cells - 24 hour (AID 1224875); also: nearly all actives have a fitted effect of over 45% in size; also: potency is read from the fitted curve at half-maximal effect
# Summary of the method: as §1
# [5] = A CellTox Green Cytotoxicity Assay to monitor cytotoxicity in HepG2 cells - 16 hour (AID 1224876); also: nearly all actives have a fitted effect of over 45% in size; also: potency is read from the fitted curve at half-maximal effect
# Summary of the method: (§3)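 Read-out is fluorescence of a cyanine dye excluded from live cells that stains DNA of dead HepG2 cells, with signal proportional to cytotoxicity. Plates were read at 0, 8, 16, 24, 32 and 40 h after compound addition.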
# [6] = qHTS RealTime-Glo MT Cell Viability Assay in HepG2 cells - 32 hour (AID 1224877); also: nearly all actives have a fitted effect of over 55% in size; also: potency is read from the fitted curve at half-maximal effect
# Summary of the method: (§4)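 Real-time, nonlytic viability: 600 HepG2 cells/well mixed with NanoLuc enzyme plus prosubstrate; 5 h settle, compound (DMSO) added by pintool; luminescence monitored over 40 h at 37 C.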
# [7] = A CellTox Green Cytotoxicity Assay to monitor cytotoxicity in HepG2 cells - 24 hour (AID 1224878); also: nearly all actives have a fitted effect of over 45% in size; also: potency is read from the fitted curve at half-maximal effect
# Summary of the method: as §3
# [8] = qHTS RealTime-Glo MT Cell Viability Assay in HEK293 cells - 0 hour (AID 1224880)
# Summary of the method: as §2
# [9] = A CellTox Green Cytotoxicity Assay to monitor cytotoxicity in HEK293 cells - 32 hour (AID 1224881); also: nearly all actives have a fitted effect of over 40% in size; also: potency is read from the fitted curve at half-maximal effect
# Summary of the method: as §1
# [10] = A CellTox Green Cytotoxicity Assay to monitor cytotoxicity in HepG2 cells - 0 hour (AID 1224882); also: nearly all actives have a fitted effect of over 35% in size
# Summary of the method: as §3
# [11] = A CellTox Green Cytotoxicity Assay to monitor cytotoxicity in HepG2 cells - 32 hour (AID 1224883); also: nearly all actives have a fitted effect of over 50% in size; also: potency is read from the fitted curve at half-maximal effect
# Summary of the method: as §3
# [12] = A CellTox Green Cytotoxicity Assay to monitor cytotoxicity in HEK293 cells - 8 hour (AID 1224884); also: nearly all actives have a fitted effect of over 35% in size
# Summary of the method: as §1
# [13] = qHTS RealTime-Glo MT Cell Viability Assay in HEK293 cells - 24 hour (AID 1224886); also: nearly all actives have a fitted effect of over 50% in size; also: potency is read from the fitted curve at half-maximal effect
# Summary of the method: (§5)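 Cells + reagent dispensed (600 cells/well, HEK293) → 5 h at 37 C/5% CO2 → 23 nL compound in DMSO pinned → 40 h at 37 C → luminescence read at 0, 8, 16, 24, 32, 40 h.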
# [14] = A CellTox Green Cytotoxicity Assay to monitor cytotoxicity in HEK293 cells - 16 hour (AID 1224888); also: nearly all actives have a fitted effect of over 35% in size
# Summary of the method: as §1
# [15] = qHTS RealTime-Glo MT Cell Viability Assay in HepG2 cells - 0 hour (AID 1224889); also: nearly all actives have a fitted effect of over 50% in size
# Summary of the method: as §4
# [16] = qHTS RealTime-Glo MT Cell Viability Assay in HEK293 cells - 16 hour (AID 1224872); also: nearly all actives have a fitted effect of over 50% in size; also: potency is read from the fitted curve at half-maximal effect
# Summary of the method: as §5
# [17] = A CellTox Green Cytotoxicity Assay to monitor cytotoxicity in HepG2 cells - 40 hour (AID 1224879); also: nearly all actives have a fitted effect of over 40% in size; also: potency is read from the fitted curve at half-maximal effect
# Summary of the method: as §3
# [18] = qHTS RealTime-Glo MT Cell Viability Assay in HEK293 cells - 8 hour (AID 1224887); also: nearly all actives have a fitted effect of over 50% in size; also: potency is read from the fitted curve at half-maximal effect
# Summary of the method: as §2
# [19] = A CellTox Green Cytotoxicity Assay to monitor cytotoxicity in HepG2 cells - 8 hour (AID 1224890); also: nearly all actives have a fitted effect of over 45% in size
# Summary of the method: as §3
# [20] = qHTS RealTime-Glo MT Cell Viability Assay in HepG2 cells - 16 hour (AID 1224885); also: nearly all actives have a fitted effect of over 50% in size
# Summary of the method: as §4
smiles,measurement,setting,value
CCOP(=O)(OCC)O/C(=C/Cl)c1ccc(Cl)cc1Cl,Potency,[1],inactive
same,Potency,[2],inactive
same,Potency,[3],19.5 µM (active)
same,Potency,[4],inactive
same,Potency,[5],inactive
same,Potency,[6],inactive
same,Potency,[7],inactive
same,Potency,[8],inactive
same,Potency,[9],inactive
same,Potency,[10],inactive
same,Potency,[11],inactive
same,Potency,[12],inactive
same,Potency,[13],24.5 µM (active)
same,Potency,[14],inactive
same,Potency,[15],inactive
CC(C)N(C(=O)COc1nnc(C(F)(F)F)s1)c1ccc(F)cc1,Potency,[1],inactive
same,Potency,[16],34.7 µM (active)
same,Potency,[4],inactive
same,Potency,[5],inactive
same,Potency,[7],inactive
same,Potency,[17],inactive
same,Potency,[8],inactive
same,Potency,[9],inactive
same,Potency,[10],inactive
same,Potency,[11],inactive
same,Potency,[12],inactive
same,Potency,[18],34.7 µM (active)
same,Potency,[14],inactive
same,Potency,[15],inactive
same,Potency,[19],inactive
C=CCN1CC[C@]23c4c5ccc(O)c4O[C@H]2C(=O)CC[C@@]3(O)[C@H]1C5,Potency,[1],inactive
same,Potency,[16],inactive
same,Potency,[2],inactive
same,Potency,[4],inactive
same,Potency,[6],inactive
same,Potency,[7],inactive
same,Potency,[17],inactive
same,Potency,[8],inactive
same,Potency,[9],inactive
same,Potency,[10],inactive
same,Potency,[11],inactive
same,Potency,[12],inactive
same,Potency,[20],inactive
same,Potency,[13],inactive
same,Potency,[18],inactive
same,Potency,[14],inactive
same,Potency,[15],inactive
same,Potency,[19],inactive
O=C(CCl)c1ccc(Cl)cc1Cl,Potency,[1],8.49 µM (active)
same,Potency,[16],4.25 µM (active)
same,Potency,[3],17.3 µM (active) and 2.39 µM (active)
same,Potency,[4],10.7 µM (active)
same,Potency,[5],inactive and 23.9 µM (active)
same,Potency,[6],inactive and 21.3 µM (active)
same,Potency,[7],inactive and 23.9 µM (active)
same,Potency,[17],23.9 µM (active)
same,Potency,[8],inactive
same,Potency,[9],8.49 µM (active)
same,Potency,[11],23.9 µM (active)
same,Potency,[12],inactive
same,Potency,[13],4.77 µM (active)
same,Potency,[14],inactive
same,Potency,[15],inactive
O=[N+]([O-])c1ccc(F)c([N+](=O)[O-])c1,Potency,[1],inactive
same,Potency,[2],inactive
same,Potency,[4],inactive
same,Potency,[5],inactive
same,Potency,[6],inactive
same,Potency,[7],inactive
same,Potency,[17],inactive
same,Potency,[8],inactive
same,Potency,[9],inactive
same,Potency,[10],inactive
same,Potency,[11],inactive
same,Potency,[12],inactive
same,Potency,[14],inactive
same,Potency,[15],inactive
C/C(=C\c1ccccc1)[N+](=O)[O-],Potency,[1],9.77 µM (active)
same,Potency,[2],inactive
same,Potency,[3],11 µM (active)
same,Potency,[4],inactive
same,Potency,[8],inactive
same,Potency,[10],inactive
same,Potency,[12],inactive
same,Potency,[14],inactive
same,Potency,[15],inactive
same,Potency,[19],inactive
CC(C)(C)C(O)C(Oc1ccc(Cl)cc1)n1cncn1 (stereo unspecified),Potency,[1],5.49 µM (active)
same,Potency,[2],inactive
same,Potency,[3],11 µM (active)
same,Potency,[4],inactive
same,Potency,[6],inactive
same,Potency,[7],43.6 µM (active)
same,Potency,[8],inactive
same,Potency,[9],inactive
same,Potency,[10],inactive
same,Potency,[11],43.6 µM (active)
same,Potency,[12],inactive
same,Potency,[20],inactive
same,Potency,[13],12.3 µM (active)
same,Potency,[14],inactive
same,Potency,[15],inactive
same,Potency,[19],inactive
OC(c1ccc(Cl)cc1)(c1ccc(Cl)cc1)c1cccnc1,Potency,[1],inactive
same,Potency,[16],38.9 µM (active)
same,Potency,[3],38.9 µM (active)
same,Potency,[4],inactive
same,Potency,[5],inactive
same,Potency,[7],inactive
same,Potency,[17],inactive
same,Potency,[8],inactive
same,Potency,[9],inactive
same,Potency,[10],inactive
same,Potency,[11],inactive
same,Potency,[13],38.9 µM (active)
same,Potency,[14],inactive
same,Potency,[15],inactive
same,Potency,[19],inactive
COP(=S)(OC)Oc1ccc([N+](=O)[O-])cc1Cl,Potency,[1],inactive
same,Potency,[2],inactive
same,max response,[3],-20.6% (inactive)
same,Potency,[4],inactive
same,Potency,[6],inactive
same,Potency,[7],inactive
same,Potency,[9],inactive
same,Potency,[10],inactive
same,Potency,[11],inactive
same,Potency,[20],inactive
same,Potency,[13],inactive
same,Potency,[14],inactive
same,Potency,[15],inactive
same,Potency,[19],inactive
C=CC(=O)OCCCCO,Potency,[1],inactive
same,Potency,[16],inactive
same,max response,[3],18.2% (inactive)
same,Potency,[4],inactive
same,Potency,[5],inactive
same,Potency,[6],inactive
same,Potency,[7],inactive
same,Potency,[17],inactive
same,Potency,[8],inactive
same,Potency,[9],inactive
same,Potency,[10],inactive
same,Potency,[11],inactive
same,Potency,[12],inactive
same,Potency,[20],inactive
same,Potency,[13],inactive
same,Potency,[18],inactive
same,Potency,[14],inactive
same,Potency,[15],inactive
same,Potency,[19],inactive
O=C(Nc1ccccc1)Nc1cnns1,Potency,[1],inactive
same,Potency,[2],inactive
same,Potency,[3],27.5 µM (active)
same,Potency,[4],inactive
same,Potency,[5],inactive
same,Potency,[6],inactive
same,Potency,[7],inactive
same,Potency,[8],inactive
same,Potency,[9],inactive
same,Potency,[11],inactive
same,Potency,[12],inactive
same,Potency,[20],inactive
same,Potency,[13],24.5 µM (active)
same,Potency,[14],inactive
same,Potency,[15],inactive
same,Potency,[19],inactive
CC(C)=CCOc1c2occc2cc2ccc(=O)oc12,Potency,[1],inactive
same,Potency,[16],inactive
same,Potency,[4],inactive
same,Potency,[6],inactive
same,Potency,[7],inactive
same,Potency,[9],inactive
same,Potency,[10],inactive
same,Potency,[11],inactive
same,Potency,[12],inactive
same,Potency,[13],inactive
same,Potency,[18],inactive
same,Potency,[14],inactive
same,Potency,[15],inactive
same,Potency,[19],inactive
